High-throughput results: PubChem BioAssay, National Center for Advancing Translational Sciences (NCATS)
TexasRed fluor = counter-screen for TRb-SRC2 inhibitors: fluorescence interference; TRb/SRC2 Texas Red total fluorescence interference; Potency, µM (titrated, usually from 106 µM), without a hit: top-dose fluorescence change, negative = quenching; 280,000 tested, 0.29% active; AID 1479; active means well fitted curve in either direction with a large enough effect; inconclusive means small, poorly fitted or top-dose-only effect
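Human TRb ligand-binding domain at 0.6 uM with 20 nM Texas Red SRC2 peptide in Tris buffer containing 1 uM T3 and 5% DMSO, incubated with compound 5 h at ambient temperature. Total fluorescence (555/632 nm) calculated as parallel + 2 × perpendicular.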
BLM inh = inhibitors of human Bloom syndrome helicase BLM. P54132. recombinant BLM DNA unwinding, fluorescence dequenching. Potency, µM (doses to about 56.1 µM), inactives show at the highest dose activity change, negative = inhibition, most hits filed as inhibitors. 350,000 tested, 0.2% active;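 further: plate controls were vehicle for no effect and no enzyme for full effect; nearly all actives have a fitted effect of over 35% in size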
RECQ1 helicase = blocks DNA unwinding by human RECQ1 | P46063 | RECQ1 DNA unwinding, red fluorescence kinetic read | Potency, µM (highest dose often 57.3 µM), inactives show at the top dose activity, negative = inhibition, actives largely listed as inhibitors | 240,000 tested, 0.54% active | AID 2549;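 further: plate controls were vehicle for no effect and no enzyme for full effect; nearly all actives have a fitted effect of over 30% in size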
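50 nM RECQ1T1 preincubated 15 min with compound in Tris pH 8.0 buffer with MgCl2, DTT, Tween-20 and 2.5 ug/ml poly(dI-dC); started with 200 nM TAMRA/BHQ-2 forked duplex and 2 mM ATP. Unwinding read as fluorescence (525/598 nm), two reads 2 h apart.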
WRN helicase inh = WRN helicase (human) inhibition; Q14191; WRN helicase unwinding, fluorescent forked duplex, kinetic; Potency, µM (highest dose often 114 µM), inactives show at the highest dose activity change, negative = inhibition, hits mostly inhibitors; 360,000 tested, 0.46% active; further: nearly all actives have a fitted effect of over 55% in size
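WRN at 20 nM final preincubated with compound 15 min at room temperature; reaction started with 100 nM fluorophore/quencher forked duplex oligonucleotide and 2 mM ATP final. Unwinding followed kinetically by red fluorescence (ex 525, em 598 nm).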
APEX1 inh = APE1 (human) endonuclease inhibition | P27695 | recombinant APE1, TAMRA/BHQ-2 abasic DNA cleavage fluorescence | Potency, µM (top dose mostly 65.8 µM), inactives show at the highest dose activity change, negative = inhibition, actives largely listed as inhibitors | 350,000 tested, 0.35% active;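 further: plate controls were vehicle for no effect and reference inhibitor for full effect; nearly all actives have a fitted effect of over 55% in size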
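APE1 at 0.75 nM final was preincubated with compound 15 min at room temperature, then 50 nM double-stranded THF abasic-site substrate (5'-TAMRA/3'-BHQ-2) was added. Fluorescence (ex 525/em 598 nm) was read kinetically; third-minus-first read gave activity.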
TRb SRC2 PPI = inhibitors of human thyroid hormone receptor beta-SRC2 interaction. P10828. AID 1469. TRbeta-SRC2 peptide binding, fluorescence polarization; receptor liganded with 1 µM T3. 280,000 tested, 0.065% active. Potency, µM (titrated, usually from 106 µM), inactives show at the top dose activity change, negative = inhibition, actives largely listed as inhibitors;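 further: plate controls were bound peptide for no effect and peptide without receptor for full effect; nearly all actives have a fitted effect of over 50% in size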
Target sequence (P10828 whole entry, looked up): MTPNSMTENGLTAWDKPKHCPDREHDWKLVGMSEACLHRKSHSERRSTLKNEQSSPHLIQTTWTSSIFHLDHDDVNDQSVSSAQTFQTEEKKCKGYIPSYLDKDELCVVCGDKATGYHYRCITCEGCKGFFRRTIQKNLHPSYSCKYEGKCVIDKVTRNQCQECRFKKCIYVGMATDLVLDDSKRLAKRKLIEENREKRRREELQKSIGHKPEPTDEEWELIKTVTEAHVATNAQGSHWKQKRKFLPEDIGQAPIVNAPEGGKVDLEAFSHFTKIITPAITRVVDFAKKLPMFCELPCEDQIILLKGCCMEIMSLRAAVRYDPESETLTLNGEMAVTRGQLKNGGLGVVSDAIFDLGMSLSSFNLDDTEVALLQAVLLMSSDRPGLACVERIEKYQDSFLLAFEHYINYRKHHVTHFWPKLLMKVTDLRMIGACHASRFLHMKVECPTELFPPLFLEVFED
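Decrease in fluorescence polarization of 20 nM Texas Red SRC2 coactivator peptide flagged inhibition of its binding to 0.6 uM TRb LBD; 1 uM T3 included, incubation 5 hr, ex 555/em 632 nm.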
An asterisk follows results filed as active; ! = not confirmed by another sample; [ ] = remark or other dose. The list is not random: actives were taken first. Their share in the collection is about 0.91%. Unless noted, the call rests on the fitted dose curve; in most records, active means well fitted curve in the direction sought with a large enough effect; inconclusive means small, poorly fitted or top-dose-only effect, or another doubt; inactive means no such curve, though single readings can be large; an effect the other way counts as inactive or inconclusive. Unless noted, on the % scale 0 is the no-effect control and ±100 the full control effect; potency means the concentration at half of the fitted maximal effect.

Screening CC(C)[C@@H]1CC[C@@H](C)CC1=O returned APEX1 inh 1.2%.
`O=c1oc(-c2ccc(O)c(O)c2)cc2cc(O)cc(O)c12` gave WRN helicase inh 50.1µM* and APEX1 inh -17.9%.
For O=c1cc(-c2ccc(O)cc2)oc2cc(O)cc(O)c12 the results were TexasRed fluor inconclusive, BLM inh -9.7%, RECQ1 helicase -10.6%, WRN helicase inh -7.0%, APEX1 inh 25.1µM*! and TRb SRC2 PPI inconclusive.
For Cc1ccc2onc(CC(=O)N3CCN(c4cccc(Cl)c4)CC3)c2c1 the results were TexasRed fluor 25.1µM*[quencher], BLM inh -9.1% and TRb SRC2 PPI -26.9%.
For COc1ccc(Cc2nc3ccccc3n2CC(=O)N/N=C/c2ccc(O)cc2)cc1OC the results were TexasRed fluor 5.7%, BLM inh 1.4%, RECQ1 helicase -0.6%, WRN helicase inh -8.0%, APEX1 inh -2.3% and TRb SRC2 PPI -3.2%.
`COC(=O)C1CCN(C(=O)c2cc(-c3ccco3)nc3ccccc23)CC1` gave WRN helicase inh 50.1µM* and APEX1 inh inconclusive.
Screening Cc1[nH][nH]c(=O)c1C(c1ccc(-c2cccc(C(=O)O)c2)o1)c1c(C)[nH][nH]c1=O returned TexasRed fluor -3.9%, BLM inh -1.4%, RECQ1 helicase inconclusive, WRN helicase inh inconclusive, APEX1 inh 17.8µM* and TRb SRC2 PPI -22.4%.
Screening Cc1ccc(C(=O)c2cn(Cc3ccc(F)cc3)c3nc(C)ccc3c2=O)cc1 returned TexasRed fluor 0.0112µM*[quencher], BLM inh -3.1% and TRb SRC2 PPI -21.2%[53 µM].
O=C(O)c1cc(Cl)ccc1-c1ccc(/C=C/c2cc(C(F)(F)F)[nH]c(=O)n2)o1 was read as TexasRed fluor -1.6%, BLM inh 5.0%, RECQ1 helicase -1.2%, WRN helicase inh inconclusive, APEX1 inh -0.9% and TRb SRC2 PPI -2.3%.
O=c1c(O)c(-c2cc(O)c(O)c(O)c2)oc2cc(O)ccc12 was read as TexasRed fluor -27.1%, BLM inh -27.2%, RECQ1 helicase 4.47µM*, APEX1 inh 0.282µM* and TRb SRC2 PPI 4.3%.
O=S(=O)(c1cc(O)ccc1O)c1cccc2c(S(=O)(=O)c3cc(O)ccc3O)cccc12 was read as WRN helicase inh 31.6µM* and APEX1 inh 2.12µM*.
COc1cc(O)c2c(=O)c(O)c(-c3ccc(O)c(O)c3)oc2c1 was read as TexasRed fluor 50.1µM*[quencher], BLM inh -17.3%, RECQ1 helicase inconclusive, APEX1 inh inconclusive and TRb SRC2 PPI 7.9%.
CN(C)c1ccc(O)c2c1CC1CC3[C@@H](N(C)C)C(=O)C(C(N)=O)=C(O)[C@]3(O)C(=O)C1=C2O (stereo partly specified) was read as TexasRed fluor -14.3%, BLM inh -6.5%, RECQ1 helicase inconclusive, WRN helicase inh -18.2%, APEX1 inh 14.1µM* and TRb SRC2 PPI -3.5%.
CS(=O)(=O)c1ccc(Cl)cc1 was read as TexasRed fluor -1.4%[201 µM] and TRb SRC2 PPI 2.5%[201 µM].
Oc1ccc(CCNc2c3ccccc3nc3ccccc23)cc1O was read as BLM inh -3.9%, WRN helicase inh 50.1µM* and APEX1 inh inconclusive.
Cc1ccc(C)c(NC(=O)C(c2ccccc2)N2Cc3ccccc3C2=O)c1 (stereo unspecified) was read as TexasRed fluor 100µM*[quencher], BLM inh -5.7% and TRb SRC2 PPI -29.0%.
CCC(C)c1ccc(N(CC(=O)NC(C)(C)C)C(=O)CNC(=O)c2cccs2)cc1 (stereo unspecified) was read as BLM inh 0.6%, WRN helicase inh 9.5% and APEX1 inh -3.5%.
`COCCNC(=O)C1CCN(C(=O)c2cc3sccc3n2Cc2ccc(Cl)cc2)CC1` gave TexasRed fluor 28.2µM*[quencher], BLM inh -3.5% and TRb SRC2 PPI -6.3%.
`COc1cc(NCc2ccc3nc(N)nc(N)c3c2C)cc(OC)c1OC` gave TexasRed fluor -17.6%, BLM inh 17.8µM*!, RECQ1 helicase inactive, APEX1 inh inconclusive and TRb SRC2 PPI -2.8%.
`N#Cc1c(-c2ccc(Br)cc2)no[n+]1[O-]` gave APEX1 inh -0.4%.
For O=C(CSc1nc(-c2ccccc2)nc2c1CCCC2)c1ccc(Cl)cc1 the results were TexasRed fluor 0.9%, BLM inh -2.1% and TRb SRC2 PPI -6.0%.
Screening O=C1N/C(=N\S(=O)(=O)c2ccccc2)S/C1=C\c1cc([N+](=O)[O-])ccc1O returned BLM inh 0.8%, WRN helicase inh -14.5% and APEX1 inh 20.4%.
Screening O=C1C=C(NCCO)C(=O)c2cnccc21 returned TexasRed fluor -5.1%, BLM inh inconclusive, RECQ1 helicase -3.6%, APEX1 inh inconclusive and TRb SRC2 PPI 1.6%.
`Cc1ccc(C)c(NC(=O)C(Cc2ccccc2)N2Cc3ccccc3C2=O)c1` (stereo unspecified) gave TexasRed fluor 126µM*[quencher], BLM inh 0.3% and TRb SRC2 PPI -21.3%.
CN1C2CCC1/C(=C\c1ccc(F)cc1)C(=O)/C2=C/c1ccc(F)cc1 was read as TexasRed fluor 0.7%, BLM inh -3.9%, RECQ1 helicase -1.0%, WRN helicase inh 1.0%, APEX1 inh -2.1% and TRb SRC2 PPI 1.7%.
CCOC(=O)c1cnn(-c2cccc(Cl)c2)c1C1CCN(C(=O)OC(C)(C)C)CC1 was read as TexasRed fluor 1.7%, BLM inh -9.0% and TRb SRC2 PPI -5.8%.
For Cc1ccsc1/C=N/N=C/c1sccc1C the results were BLM inh -9.9%, WRN helicase inh 0.9% and APEX1 inh 36.3%.
For Clc1ccc(-c2nnn3c2nc(N2CCCCC2)c2ccccc23)cc1 the results were TexasRed fluor -1.6%, BLM inh -18.3% and TRb SRC2 PPI 2.5%.
